Results filed as inconclusive are left out. Active and inactive are the calls of the source. Unless noted, calls follow the shape of the dose curve; as a rule, active = well fitted curve in the direction sought with a large enough effect in the repeat runs; inconclusive = weak or mixed curves; inactive = flat fitted curve, though single readings scatter.
Legend:
[1] = qHTS assay to test for compound auto fluorescence at 535 nm (green) in HEK293 cells (AID 720680)
[2] = qHTS assay to test for compound auto fluorescence at 460 nm (blue) in HEK293 cell free culture (AID 720681)
Summary of the method: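 Blue fluorescence (Ex 405/Em 460 nm, triamterene-equivalent) was read immediately after pin transfer of compound or DMSO into medium (DMEM, 10% FBS) without cells.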

[3] = qHTS assay to test for compound auto fluorescence at 535 nm (green) in HEK293 cell free culture (AID 720682)
Summary of the method: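 Green-label autofluorescence (485 nm excitation, 535 nm emission) measured on compound added to cell-free culture medium (DMEM, 10% FBS). Output is expressed relative to fluorescein.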

[4] = qHTS assay to test for compound auto fluorescence at 590 nm (red) in HEK293 cell free culture (AID 720683)
Summary of the method: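 Red-channel autofluorescence of compounds in culture medium (DMEM, 10% FBS), no cells, measured at 540/590 nm. Rose Bengal sodium is the reference fluorophore for equivalence.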

[5] = qHTS assay to test for compound auto fluorescence at 590 nm (red) in HepG2 cell free culture (AID 720684)
Summary of the method: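 Cell-free; medium MEM + 10% FBS; compound or DMSO added by pintool; read Ex 540/Em 590 nm; Rose Bengal sodium as red reference fluorophore.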

[6] = qHTS assay to test for compound auto fluorescence at 460 nm (blue) in HepG2 cell free culture (AID 720685)
Summary of the method: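 Cell-free plates of MEM plus 10% FBS received 23 nL compound or DMSO vehicle; blue-channel (405/460 nm) intensity scored against triamterene as reference fluorophore.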

[7] = qHTS assay to test for compound auto fluorescence at 535 nm (green) in HepG2 cell free culture (AID 720686)
[8] = qHTS assay to test for compound auto fluorescence at 460 nm (blue) in HepG2 cells (AID 720687)
Summary of the method: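 Blue-channel autofluorescence (Ex/Em 405/460 nm, triamterene-equivalent) was measured after 1 hr compound exposure at 37 C, 5% CO2. Cells were HepG2, plated overnight at 37 C in MEM plus 10% FBS.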

[9] = target: Glucocorticoid receptor (Homo sapiens) (UniProt P04150); experiment: qHTS assay to identify small molecule agonists of the glucocorticoid receptor (GR) signaling pathway (AID 720691; active = well fitted activation curve with a large enough effect in the signal ratio in the repeat runs, not every such curve was filed as active; the % refers to the signal ratio)
Summary of the method: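 Cells: GR-bla HeLa, endogenous GR with stably integrated GRE-beta-lactamase reporter. Treatment 18 h, 37 C, compounds delivered in DMSO. Detection via LiveBLAzer B/G FRET substrate, 2 h RT, fluorescence intensity.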

[10] = target: Glucocorticoid receptor (Homo sapiens) (UniProt P04150); experiment: qHTS assay to identify small molecule antagonists of the glucocorticoid receptor (GR) signaling pathway (AID 720692; active = well fitted inhibition curve with a large enough effect in the signal ratio in the repeat runs, not every such curve was filed as active; the % refers to the signal ratio)
Summary of the method: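 Quantitative HTS in antagonist format: HeLa cells expressing endogenous GR and a stably integrated GRE-bla reporter, stimulated with 5 nM dexamethasone (final) alongside test compounds for 18 h.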

Measured: Potency

Chain of Glucocorticoid receptor (Homo sapiens) (P04150 whole entry, looked up): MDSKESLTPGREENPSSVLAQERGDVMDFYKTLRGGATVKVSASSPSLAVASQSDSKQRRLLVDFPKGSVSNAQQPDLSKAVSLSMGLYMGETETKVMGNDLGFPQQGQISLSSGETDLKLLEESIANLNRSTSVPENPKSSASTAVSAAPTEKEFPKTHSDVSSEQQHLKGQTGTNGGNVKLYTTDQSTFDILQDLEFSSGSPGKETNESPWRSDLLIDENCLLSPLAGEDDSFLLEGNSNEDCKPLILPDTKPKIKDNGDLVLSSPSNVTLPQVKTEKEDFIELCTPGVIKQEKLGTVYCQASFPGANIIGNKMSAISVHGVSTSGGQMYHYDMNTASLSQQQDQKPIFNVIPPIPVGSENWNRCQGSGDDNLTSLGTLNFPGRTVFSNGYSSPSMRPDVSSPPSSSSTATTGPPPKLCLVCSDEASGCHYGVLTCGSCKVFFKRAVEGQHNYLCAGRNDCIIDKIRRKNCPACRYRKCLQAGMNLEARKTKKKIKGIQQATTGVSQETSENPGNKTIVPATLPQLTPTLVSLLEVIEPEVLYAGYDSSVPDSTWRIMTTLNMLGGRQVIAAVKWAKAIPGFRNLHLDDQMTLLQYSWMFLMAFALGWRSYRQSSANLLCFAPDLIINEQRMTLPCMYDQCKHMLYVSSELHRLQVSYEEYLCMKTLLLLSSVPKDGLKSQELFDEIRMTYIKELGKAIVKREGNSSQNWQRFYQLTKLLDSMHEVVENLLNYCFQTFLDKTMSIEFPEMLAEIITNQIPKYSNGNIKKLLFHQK

OCc1ccco1
inactive: [1] | [2] | [3] | [4] | [5] | [6] | [7] | [8]

Nc1ccc(N)cc1
inactive: [1] | [2] | [3] | [4] | [5] | [6] | [7] | [8]

Cc1ccccc1N
inactive: [1] | [2] | [3] | [4] | [5] | [6] | [7] | [8]

O=S(=O)(O)OOS(=O)(=O)O
inactive: [1] | [2] | [3] | [4] | [5] | [6] | [7] | [8]

C=CC(=O)OCCCCCC(C)C
inactive: [1] | [2] | [3] | [4] | [5] | [6] | [7] | [8]

CCCOC(=O)c1ccccc1C(=O)OCCC
inactive: [1] | [2] | [3] | [4] | [5] | [6] | [7] | [8]

Cc1cccc(N)c1
inactive: [1] | [2] | [3] | [4] | [5] | [6] | [7] | [8]

Nc1ccc([As](=O)(O)O)cc1
inactive: [1] | [2] | [3] | [4] | [5] | [6] | [7] | [8]

CNC(=O)O/N=C(\SC)C(=O)N(C)C
inactive: [1] | [2] | [3] | [4] | [5] | [6] | [7] | [8]

Oc1c(Br)cc(Br)cc1Br
inactive: [1] | [2] | [3] | [4] | [5] | [6] | [7] | [8]

CNC(=O)Oc1cccc2ccccc12
inactive: [1] | [2] | [3] | [4] | [5] | [6] | [7] | [8]

Cc1cc(Cl)ccc1OC(C)C(=O)O (configuration not stated)
inactive: [1] | [2] | [3] | [4] | [5] | [6] | [7] | [8]

Cc1ccc(N)cc1
inactive: [1] | [2] | [3] | [4] | [5] | [6] | [7] | [8]

CC(C)c1cccc(C(C)C)c1O
inactive: [1] | [2] | [3] | [4] | [5] | [6] | [7] | [8]

CN(C)C(=O)C(c1ccccc1)c1ccccc1
inactive: [1] | [2] | [3] | [4] | [5] | [6] | [7] | [8]

[N-]=[N+]=CC(=O)OC[C@H](N)C(=O)O
inactive: [1] | [2] | [3] | [4] | [5] | [6] | [7] | [8]

C/C=C/c1ccc2c(c1)OCO2
inactive: [1] | [2] | [3] | [4] | [5] | [6] | [7] | [8]

O=C(O)CCCc1ccc(N(CCCl)CCCl)cc1
inactive: [1] | [2] | [3] | [4] | [5] | [6] | [7] | [8]

C=CCN=C=S
inactive: [1] | [2] | [3] | [4] | [5] | [6] | [7] | [8]

COc1cc(-c2ccc(N)c(OC)c2)ccc1N
inactive: [1] | [2] | [3] | [4] | [5] | [6] | [7] | [8]

NNc1ccccc1
inactive: [1] | [2] | [3] | [4] | [5] | [6] | [7] | [8]

Nc1cccc(Cl)c1
inactive: [1] | [2] | [3] | [4] | [5] | [6] | [7] | [8]

CCSC(=O)N1CCCCCC1
inactive: [1] | [2] | [3] | [4] | [5] | [6] | [7] | [8]

CCCCCCCCCCCCCCCCCC(=O)O
inactive: [1] | [2] | [3] | [4] | [5] | [6] | [7] | [8]

O=C(O)Cc1ccccc1
inactive: [1] | [2] | [3] | [4] | [5] | [6] | [7] | [8]

N#CN=C(N)N
inactive: [1] | [2] | [3] | [4] | [5] | [6] | [7] | [8]

Nc1cc(Cl)cc(Cl)c1
inactive: [1] | [2] | [3] | [4] | [5] | [6] | [7] | [8]

Oc1ccc(Cl)cc1
inactive: [1] | [2] | [3] | [4] | [5] | [6] | [7] | [8]

CN(C)C(=O)Nc1cccc(C(F)(F)F)c1
inactive: [1] | [2] | [3] | [4] | [5] | [6] | [7] | [8]

COC(C)(C)CCCC(C)C/C=C/C(C)=C/C(=O)OC(C)C (configuration not stated)
inactive: [1] | [2] | [3] | [4] | [5] | [6] | [7] | [8]

CN(C)CCC#N
inactive: [1] | [2] | [3] | [4] | [5] | [6] | [7] | [8] | [9] | [10]

CN(C)NC(=O)CCC(=O)O
inactive: [1] | [2] | [3] | [4] | [5] | [6] | [7] | [8]

Cl[C@H]1OCCO[C@@H]1Cl
inactive: [1] | [2] | [3] | [4] | [5] | [6] | [7] | [8] | [9]

CCOc1ccc(N)cc1
inactive: [1] | [2] | [3] | [4] | [5] | [6] | [7] | [8] | [9] | [10]

c1ccc2c(c1)CCCC2
inactive: [1] | [2] | [3] | [4] | [5] | [6] | [7] | [8] | [9] | [10]

CNc1cnn(-c2cccc(C(F)(F)F)c2)c(=O)c1Cl
inactive: [1] | [2] | [3] | [4] | [5] | [6] | [7] | [8] | [9] | [10]

Cc1cccc(N)c1C
inactive: [1] | [2] | [3] | [4] | [5] | [6] | [7] | [8] | [9] | [10]

O=C/C=C/c1ccccc1
inactive: [1] | [2] | [3] | [4] | [5] | [6] | [7] | [8] | [9] | [10]

COP(=S)(OC)SCN1C(=O)c2ccccc2C1=O
inactive: [1] | [2] | [3] | [4] | [5] | [6] | [7] | [8] | [9] | [10]

CCOC(=O)CC(SP(=O)(OC)OC)C(=O)OCC (configuration not stated)
inactive: [1] | [2] | [3] | [4] | [5] | [6] | [7] | [8] | [9] | [10]

CCNc1nc(Cl)nc(NC(C)C)n1
inactive: [1] | [2] | [3] | [4] | [5] | [6] | [7] | [8] | [9] | [10]

Nc1nc(N)nc(NC2CC2)n1
inactive: [1] | [2] | [3] | [4] | [5] | [6] | [7] | [8] | [9] | [10]

C=CC#N
inactive: [1] | [2] | [3] | [4] | [5] | [6] | [7] | [8] | [9] | [10]

ClCCOCCCl
inactive: [1] | [2] | [3] | [4] | [5] | [6] | [7] | [8] | [9] | [10]

CC12CC1(C)C(=O)N(c1cc(Cl)cc(Cl)c1)C2=O (configuration not stated)
inactive: [1] | [2] | [3] | [4] | [5] | [6] | [7] | [8] | [9] | [10]

CCCCC(CC)C(=O)Cl (configuration not stated)
inactive: [1] | [2] | [3] | [4] | [5] | [6] | [7] | [8] | [9] | [10]

FC(F)(F)c1ccc(Cl)cc1
inactive: [1] | [2] | [3] | [4] | [5] | [6] | [7] | [8] | [9] | [10]

CC(=O)/C=C/c1ccccc1
inactive: [1] | [2] | [3] | [4] | [5] | [6] | [7] | [8] | [9] | [10]

O=C(O)c1cc(Oc2ccc(C(F)(F)F)cc2Cl)ccc1[N+](=O)[O-]
inactive: [1] | [2] | [3] | [4] | [5] | [6] | [7] | [8] | [9] | [10]
